Data from publication PMC7862700, “An all-to-all approach to the identification of sequence-specific readers for epigenetic DNA modifications on cytosine”.

Experiments:
Test in all cases: DAPPL (digital affinity profiling via proximity ligation, sequencing); 10 mM Tris-HCl pH 7.5, 50 mM NaCl, 1 mM DTT, 4% glycerol, room temperature, 30 min; GST-TFs on glutathione beads, 16-mer random dsDNA library, 0.1% formaldehyde crosslink after washing; high values mean tight binding
FEV = molecular target: T1, FEV (Homo sapiens, UniProt Q99581 1-238); settings: protein: recombinant; tags: N-terminal GST; dsDNA, one strand shown
T1 sequence: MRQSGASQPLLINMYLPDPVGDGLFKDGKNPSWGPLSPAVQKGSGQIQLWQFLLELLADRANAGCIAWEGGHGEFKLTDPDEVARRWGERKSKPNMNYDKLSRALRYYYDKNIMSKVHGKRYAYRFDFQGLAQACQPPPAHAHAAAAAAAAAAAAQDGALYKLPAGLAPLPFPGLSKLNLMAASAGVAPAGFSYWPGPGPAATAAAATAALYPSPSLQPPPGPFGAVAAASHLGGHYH
In short: (§1)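 Binding signal is given per hexamer as its read frequency for a factor divided by its frequency in the tag-only sample. GST-fused human transcription factors were expressed in yeast, captured on glutathione beads, barcoded with DNA and pooled with that sample, then incubated with 200 nmole of a 16-mer random double-stranded DNA library in Tris/NaCl/DTT/glycerol buffer for 30 min at room temperature. The pools were then washed, crosslinked, proximity-ligated, amplified by PCR and sequenced on an Illumina NextSeq500.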

ETV5 = ETV5 (Homo sapiens, UniProt P41161 1-510); settings: protein: recombinant; tags: N-terminal GST; dsDNA, one strand shown
In short: as §1

HSF1 = HSF1 (Homo sapiens, UniProt Q00613 1-529); settings: protein: recombinant; tags: N-terminal GST; chain copies: 3; dsDNA, one strand shown
In short: as §1

SPIC = molecular target: T2, SPIC (Homo sapiens, UniProt Q8N5J4 1-248); settings: protein: recombinant; tags: N-terminal GST; dsDNA, one strand shown
T2 sequence: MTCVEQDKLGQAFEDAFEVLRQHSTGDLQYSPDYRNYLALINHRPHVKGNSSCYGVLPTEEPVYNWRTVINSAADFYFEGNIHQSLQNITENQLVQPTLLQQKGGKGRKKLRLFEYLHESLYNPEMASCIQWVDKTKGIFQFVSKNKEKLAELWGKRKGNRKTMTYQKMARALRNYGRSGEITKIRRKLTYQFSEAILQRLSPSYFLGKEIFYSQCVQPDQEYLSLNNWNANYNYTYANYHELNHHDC
In short: as §1

ELF4 = ELF4 (Homo sapiens, UniProt Q99607 1-663); settings: protein: recombinant; tags: N-terminal GST; dsDNA, one strand shown
In short: as §1

ELK4 = molecular target: T3, ELK4 (Homo sapiens, UniProt P28324-2 1-405); settings: protein: recombinant; tags: N-terminal GST; dsDNA, one strand shown
T3 sequence: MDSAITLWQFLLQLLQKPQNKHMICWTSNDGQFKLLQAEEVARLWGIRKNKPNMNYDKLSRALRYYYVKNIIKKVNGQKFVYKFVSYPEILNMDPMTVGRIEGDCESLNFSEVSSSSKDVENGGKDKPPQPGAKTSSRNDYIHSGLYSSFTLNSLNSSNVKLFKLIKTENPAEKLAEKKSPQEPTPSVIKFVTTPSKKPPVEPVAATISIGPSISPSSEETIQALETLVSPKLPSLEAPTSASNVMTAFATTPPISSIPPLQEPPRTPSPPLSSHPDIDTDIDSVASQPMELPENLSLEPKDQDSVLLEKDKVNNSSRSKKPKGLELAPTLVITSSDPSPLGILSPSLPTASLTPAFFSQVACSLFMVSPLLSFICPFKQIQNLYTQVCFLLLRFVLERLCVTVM
In short: as §1

ETV2 = molecular target: T4, ETV2 (Homo sapiens, UniProt O00321 1-342); settings: protein: recombinant; tags: N-terminal GST; dsDNA, one strand shown
T4 sequence: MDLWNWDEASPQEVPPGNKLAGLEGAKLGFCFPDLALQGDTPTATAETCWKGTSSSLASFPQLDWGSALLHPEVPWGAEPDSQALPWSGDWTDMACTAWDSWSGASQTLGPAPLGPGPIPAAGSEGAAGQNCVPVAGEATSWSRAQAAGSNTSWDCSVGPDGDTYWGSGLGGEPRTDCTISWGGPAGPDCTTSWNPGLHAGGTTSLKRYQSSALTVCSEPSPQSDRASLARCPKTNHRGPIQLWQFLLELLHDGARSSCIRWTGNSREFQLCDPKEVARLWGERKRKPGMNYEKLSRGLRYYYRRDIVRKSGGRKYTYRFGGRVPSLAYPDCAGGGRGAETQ
In short: as §1

ELF3 = molecular target: T5, ELF3 (Homo sapiens, UniProt P78545 1-371); settings: protein: recombinant; tags: N-terminal GST; dsDNA, one strand shown
T5 sequence: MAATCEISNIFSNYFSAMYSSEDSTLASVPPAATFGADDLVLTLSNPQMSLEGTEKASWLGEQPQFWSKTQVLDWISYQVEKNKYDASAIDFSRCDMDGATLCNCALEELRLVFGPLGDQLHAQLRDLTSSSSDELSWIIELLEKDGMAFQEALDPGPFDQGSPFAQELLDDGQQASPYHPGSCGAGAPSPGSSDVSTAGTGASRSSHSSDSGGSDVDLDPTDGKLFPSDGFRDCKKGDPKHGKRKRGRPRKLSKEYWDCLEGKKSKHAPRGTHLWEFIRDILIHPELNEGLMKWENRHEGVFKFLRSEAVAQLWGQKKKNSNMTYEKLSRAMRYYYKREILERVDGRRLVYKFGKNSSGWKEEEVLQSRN
In short: as §1

CRX = CRX (Homo sapiens, UniProt O43186 1-299); settings: protein: recombinant; tags: N-terminal GST; dsDNA, one strand shown
In short: as §1

ETV1 = ETV1 (Homo sapiens, UniProt P50549 1-477); settings: protein: recombinant; tags: N-terminal GST; dsDNA, one strand shown
In short: as §1

ERF = molecular target: T6, ERF (Homo sapiens, UniProt P50548 1-548); settings: protein: recombinant; tags: N-terminal GST; dsDNA, one strand shown
T6 sequence: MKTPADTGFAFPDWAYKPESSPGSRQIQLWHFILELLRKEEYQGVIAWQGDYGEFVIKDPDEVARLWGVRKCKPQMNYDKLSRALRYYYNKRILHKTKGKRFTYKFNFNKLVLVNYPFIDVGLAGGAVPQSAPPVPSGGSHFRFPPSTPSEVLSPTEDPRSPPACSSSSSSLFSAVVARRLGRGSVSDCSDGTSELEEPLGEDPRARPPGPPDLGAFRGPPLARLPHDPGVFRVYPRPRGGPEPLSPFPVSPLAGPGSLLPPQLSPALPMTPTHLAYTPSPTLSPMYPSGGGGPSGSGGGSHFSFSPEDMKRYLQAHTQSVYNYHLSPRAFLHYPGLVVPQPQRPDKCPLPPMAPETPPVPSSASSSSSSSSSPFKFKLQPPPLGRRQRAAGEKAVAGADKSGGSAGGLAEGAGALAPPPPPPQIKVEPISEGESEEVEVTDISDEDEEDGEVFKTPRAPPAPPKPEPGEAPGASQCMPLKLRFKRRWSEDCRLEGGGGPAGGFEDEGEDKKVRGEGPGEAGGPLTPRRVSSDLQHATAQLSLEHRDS
In short: as §1

ETV3L = molecular target: T7, ETV3L (Homo sapiens, UniProt Q6ZN32 1-361); settings: protein: recombinant; tags: N-terminal GST; dsDNA, one strand shown
T7 sequence: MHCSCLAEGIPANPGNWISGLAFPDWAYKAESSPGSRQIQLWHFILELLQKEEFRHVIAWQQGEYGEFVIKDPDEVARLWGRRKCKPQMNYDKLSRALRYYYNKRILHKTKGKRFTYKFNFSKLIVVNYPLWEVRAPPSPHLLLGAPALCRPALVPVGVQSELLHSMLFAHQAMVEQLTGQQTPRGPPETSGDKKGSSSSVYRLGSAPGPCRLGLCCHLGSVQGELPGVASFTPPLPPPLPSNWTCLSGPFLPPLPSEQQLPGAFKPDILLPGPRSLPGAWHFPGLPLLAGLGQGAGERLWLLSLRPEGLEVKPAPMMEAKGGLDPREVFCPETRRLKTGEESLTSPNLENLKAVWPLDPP
In short: as §1

ETS2 = molecular target: T8, ETS2 (Homo sapiens, UniProt P15036 1-469); settings: protein: recombinant; tags: N-terminal GST; dsDNA, one strand shown
T8 sequence: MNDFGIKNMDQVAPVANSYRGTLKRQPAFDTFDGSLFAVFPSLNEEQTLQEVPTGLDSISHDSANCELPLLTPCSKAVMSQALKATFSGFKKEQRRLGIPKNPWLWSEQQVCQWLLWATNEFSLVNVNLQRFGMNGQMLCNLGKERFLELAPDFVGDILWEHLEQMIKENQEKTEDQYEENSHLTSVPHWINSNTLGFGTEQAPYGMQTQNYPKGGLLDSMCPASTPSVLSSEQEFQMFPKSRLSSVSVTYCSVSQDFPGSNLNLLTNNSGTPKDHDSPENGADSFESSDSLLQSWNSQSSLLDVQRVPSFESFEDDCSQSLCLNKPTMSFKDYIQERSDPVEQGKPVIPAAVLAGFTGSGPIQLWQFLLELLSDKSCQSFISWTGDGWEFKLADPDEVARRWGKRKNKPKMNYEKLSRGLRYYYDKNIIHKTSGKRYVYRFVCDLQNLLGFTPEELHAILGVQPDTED
In short: as §1

SPDEF = molecular target: T9, SPDEF (Homo sapiens, UniProt O95238 1-335); settings: protein: recombinant; tags: N-terminal GST; dsDNA, one strand shown
T9 sequence: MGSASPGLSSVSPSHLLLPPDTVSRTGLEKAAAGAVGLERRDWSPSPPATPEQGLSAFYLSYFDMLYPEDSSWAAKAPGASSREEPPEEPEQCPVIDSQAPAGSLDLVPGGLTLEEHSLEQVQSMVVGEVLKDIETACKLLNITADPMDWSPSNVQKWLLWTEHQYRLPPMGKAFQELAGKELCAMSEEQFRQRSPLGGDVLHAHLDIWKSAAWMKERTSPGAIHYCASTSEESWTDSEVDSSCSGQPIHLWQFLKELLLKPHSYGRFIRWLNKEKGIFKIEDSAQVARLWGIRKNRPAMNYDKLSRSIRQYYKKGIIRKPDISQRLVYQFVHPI
In short: as §1

ETV7 = molecular target: T10, ETV7 (Homo sapiens, UniProt Q9Y603 1-341); settings: protein: recombinant; tags: N-terminal GST; dsDNA, one strand shown
T10 sequence: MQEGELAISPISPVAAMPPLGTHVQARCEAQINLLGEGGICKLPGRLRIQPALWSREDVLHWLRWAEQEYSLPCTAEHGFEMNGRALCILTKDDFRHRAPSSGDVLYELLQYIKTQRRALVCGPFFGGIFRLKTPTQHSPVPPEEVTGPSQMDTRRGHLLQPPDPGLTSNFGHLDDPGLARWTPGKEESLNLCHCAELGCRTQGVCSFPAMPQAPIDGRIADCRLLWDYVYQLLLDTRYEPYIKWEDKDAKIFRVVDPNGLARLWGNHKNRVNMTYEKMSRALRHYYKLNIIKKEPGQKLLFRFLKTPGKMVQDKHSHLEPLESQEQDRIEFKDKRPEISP
In short: as §1

ELF5 = molecular target: T11, ELF5 (Homo sapiens, UniProt Q9UKW6-2 1-255); settings: protein: recombinant; tags: N-terminal GST; dsDNA, one strand shown
T11 sequence: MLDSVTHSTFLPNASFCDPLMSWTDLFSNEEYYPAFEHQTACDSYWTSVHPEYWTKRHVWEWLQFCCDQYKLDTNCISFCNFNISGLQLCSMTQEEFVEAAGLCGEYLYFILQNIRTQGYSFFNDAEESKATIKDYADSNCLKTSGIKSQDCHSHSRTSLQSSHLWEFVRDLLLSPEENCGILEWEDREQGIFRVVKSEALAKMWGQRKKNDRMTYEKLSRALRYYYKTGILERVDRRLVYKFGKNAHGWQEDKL
In short: as §1

ETV3 = molecular target: T12, ETV3 (Homo sapiens, UniProt P41162-2 1-143); settings: protein: recombinant; tags: N-terminal GST; dsDNA, one strand shown
T12 sequence: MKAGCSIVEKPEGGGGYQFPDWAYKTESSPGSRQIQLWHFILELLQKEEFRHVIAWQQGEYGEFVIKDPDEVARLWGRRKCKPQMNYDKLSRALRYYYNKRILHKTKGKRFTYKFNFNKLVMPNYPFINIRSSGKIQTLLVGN
In short: as §1

ETV6 = ETV6 (Homo sapiens, UniProt P41212 1-452); settings: protein: recombinant; tags: N-terminal GST; dsDNA, one strand shown
In short: as §1

Sequence of ETV1 (P50549 whole entry): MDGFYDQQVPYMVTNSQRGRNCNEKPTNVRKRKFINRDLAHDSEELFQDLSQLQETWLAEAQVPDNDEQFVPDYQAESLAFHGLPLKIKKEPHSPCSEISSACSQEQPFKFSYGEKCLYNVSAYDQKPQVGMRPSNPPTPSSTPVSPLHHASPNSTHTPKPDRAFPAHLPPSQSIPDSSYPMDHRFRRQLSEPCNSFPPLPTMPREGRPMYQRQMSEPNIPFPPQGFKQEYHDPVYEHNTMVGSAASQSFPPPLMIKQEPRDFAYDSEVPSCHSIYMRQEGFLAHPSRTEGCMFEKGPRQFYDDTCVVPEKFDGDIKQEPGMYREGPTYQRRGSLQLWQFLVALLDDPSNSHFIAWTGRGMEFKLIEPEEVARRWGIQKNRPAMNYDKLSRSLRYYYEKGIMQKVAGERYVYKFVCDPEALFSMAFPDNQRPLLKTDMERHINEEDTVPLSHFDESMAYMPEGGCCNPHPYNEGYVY
Sequence of ETV6 (P41212 whole entry): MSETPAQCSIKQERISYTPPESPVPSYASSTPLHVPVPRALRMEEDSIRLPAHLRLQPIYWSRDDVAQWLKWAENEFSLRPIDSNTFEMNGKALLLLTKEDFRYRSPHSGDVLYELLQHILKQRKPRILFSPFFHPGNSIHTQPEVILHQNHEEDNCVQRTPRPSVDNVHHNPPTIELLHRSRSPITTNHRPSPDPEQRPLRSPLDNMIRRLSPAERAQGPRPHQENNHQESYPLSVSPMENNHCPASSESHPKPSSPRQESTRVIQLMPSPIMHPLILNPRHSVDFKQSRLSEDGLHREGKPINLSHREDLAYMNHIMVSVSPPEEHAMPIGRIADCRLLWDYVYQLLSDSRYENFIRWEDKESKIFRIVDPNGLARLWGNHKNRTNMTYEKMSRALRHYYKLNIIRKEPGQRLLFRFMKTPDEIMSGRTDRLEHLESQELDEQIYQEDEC
Sequence of HSF1 (Q00613 whole entry): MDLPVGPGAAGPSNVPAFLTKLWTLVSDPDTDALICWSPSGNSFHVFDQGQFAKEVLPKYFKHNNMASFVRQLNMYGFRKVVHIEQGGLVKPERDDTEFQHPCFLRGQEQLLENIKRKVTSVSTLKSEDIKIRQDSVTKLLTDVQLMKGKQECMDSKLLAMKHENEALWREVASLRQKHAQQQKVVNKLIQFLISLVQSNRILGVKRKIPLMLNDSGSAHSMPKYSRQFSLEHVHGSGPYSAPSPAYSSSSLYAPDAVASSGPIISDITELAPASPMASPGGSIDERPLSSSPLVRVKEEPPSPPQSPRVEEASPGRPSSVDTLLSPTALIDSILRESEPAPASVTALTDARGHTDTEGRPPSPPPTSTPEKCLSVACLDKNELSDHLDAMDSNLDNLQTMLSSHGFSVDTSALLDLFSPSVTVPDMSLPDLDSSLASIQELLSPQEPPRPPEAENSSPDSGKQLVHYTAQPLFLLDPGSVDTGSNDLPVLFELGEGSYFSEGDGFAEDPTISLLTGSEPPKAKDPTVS
Sequence of ETV5 (P41161 whole entry): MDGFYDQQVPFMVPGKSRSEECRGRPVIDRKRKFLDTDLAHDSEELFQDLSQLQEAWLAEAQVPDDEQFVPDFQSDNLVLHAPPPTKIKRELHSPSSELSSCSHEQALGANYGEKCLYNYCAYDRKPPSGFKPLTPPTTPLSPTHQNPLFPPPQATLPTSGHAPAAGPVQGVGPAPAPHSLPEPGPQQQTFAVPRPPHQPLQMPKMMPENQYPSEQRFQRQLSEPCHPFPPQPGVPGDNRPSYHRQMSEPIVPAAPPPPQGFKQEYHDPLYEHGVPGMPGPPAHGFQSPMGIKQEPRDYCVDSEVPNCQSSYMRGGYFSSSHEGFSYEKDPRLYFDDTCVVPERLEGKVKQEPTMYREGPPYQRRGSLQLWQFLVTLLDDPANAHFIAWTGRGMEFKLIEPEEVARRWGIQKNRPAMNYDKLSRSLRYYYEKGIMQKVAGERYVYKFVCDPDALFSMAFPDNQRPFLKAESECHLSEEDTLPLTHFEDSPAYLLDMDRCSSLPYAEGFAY
Sequence of CRX (O43186 whole entry): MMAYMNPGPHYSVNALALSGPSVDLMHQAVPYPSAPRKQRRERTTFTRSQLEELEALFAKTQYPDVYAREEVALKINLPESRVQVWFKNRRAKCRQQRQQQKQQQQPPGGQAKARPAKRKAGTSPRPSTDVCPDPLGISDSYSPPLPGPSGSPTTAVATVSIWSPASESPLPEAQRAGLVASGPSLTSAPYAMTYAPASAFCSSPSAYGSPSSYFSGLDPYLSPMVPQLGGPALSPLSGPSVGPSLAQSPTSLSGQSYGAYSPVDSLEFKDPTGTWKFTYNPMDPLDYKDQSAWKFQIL
Sequence of ELF4 (Q99607 whole entry): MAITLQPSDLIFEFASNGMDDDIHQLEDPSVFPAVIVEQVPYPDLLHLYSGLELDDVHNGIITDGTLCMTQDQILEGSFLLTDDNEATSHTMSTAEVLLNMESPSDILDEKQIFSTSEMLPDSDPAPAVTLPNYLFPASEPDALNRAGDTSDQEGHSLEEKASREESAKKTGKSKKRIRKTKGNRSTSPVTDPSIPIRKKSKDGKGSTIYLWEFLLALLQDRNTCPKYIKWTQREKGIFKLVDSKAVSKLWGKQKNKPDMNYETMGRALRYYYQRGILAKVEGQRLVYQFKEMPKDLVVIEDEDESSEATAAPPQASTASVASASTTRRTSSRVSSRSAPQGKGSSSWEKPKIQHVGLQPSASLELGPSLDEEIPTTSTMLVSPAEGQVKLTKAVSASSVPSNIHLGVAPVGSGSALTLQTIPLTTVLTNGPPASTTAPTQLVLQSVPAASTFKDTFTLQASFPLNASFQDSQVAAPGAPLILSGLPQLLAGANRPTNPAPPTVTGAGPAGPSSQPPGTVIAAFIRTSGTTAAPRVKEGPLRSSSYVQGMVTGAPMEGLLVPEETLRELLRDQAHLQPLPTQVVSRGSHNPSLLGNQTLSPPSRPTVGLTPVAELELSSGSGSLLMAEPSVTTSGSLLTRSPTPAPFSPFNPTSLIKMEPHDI

Sequence	binding signal (FEV)	binding signal (ETV5)	binding signal (HSF1)	binding signal (SPIC)	binding signal (ELF4)	binding signal (ELK4)	binding signal (ETV2)	binding signal (ELF3)	binding signal (CRX)	binding signal (ETV1)	binding signal (ERF)	binding signal (ETV3L)	binding signal (ETS2)	binding signal (SPDEF)	binding signal (ETV7)	binding signal (ELF5)	binding signal (ETV3)	binding signal (ETV6)
TCCGGC	3.33 fold enrichment (6-mer frequency, TF over GST control)	2.4 fold enrichment (6-mer frequency, TF over GST control)	1.17 fold enrichment (6-mer frequency, TF over GST control)	2.2 fold enrichment (6-mer frequency, TF over GST control)	1.95 fold enrichment (6-mer frequency, TF over GST control)	2.03 fold enrichment (6-mer frequency, TF over GST control)	2.4 fold enrichment (6-mer frequency, TF over GST control)	1.97 fold enrichment (6-mer frequency, TF over GST control)	1.1 fold enrichment (6-mer frequency, TF over GST control)	2.31 fold enrichment (6-mer frequency, TF over GST control)	2.13 fold enrichment (6-mer frequency, TF over GST control)	2.23 fold enrichment (6-mer frequency, TF over GST control)	2.08 fold enrichment (6-mer frequency, TF over GST control)	3.14 fold enrichment (6-mer frequency, TF over GST control)	1.95 fold enrichment (6-mer frequency, TF over GST control)	2.67 fold enrichment (6-mer frequency, TF over GST control)	2.32 fold enrichment (6-mer frequency, TF over GST control)	2.28 fold enrichment (6-mer frequency, TF over GST control)
TCTACC	1.52 fold enrichment (6-mer frequency, TF over GST control)	1.52 fold enrichment (6-mer frequency, TF over GST control)	1.67 fold enrichment (6-mer frequency, TF over GST control)	1.53 fold enrichment (6-mer frequency, TF over GST control)	1.56 fold enrichment (6-mer frequency, TF over GST control)	1.48 fold enrichment (6-mer frequency, TF over GST control)	1.39 fold enrichment (6-mer frequency, TF over GST control)	1.53 fold enrichment (6-mer frequency, TF over GST control)	1.44 fold enrichment (6-mer frequency, TF over GST control)	1.57 fold enrichment (6-mer frequency, TF over GST control)	1.73 fold enrichment (6-mer frequency, TF over GST control)	1.78 fold enrichment (6-mer frequency, TF over GST control)	1.6 fold enrichment (6-mer frequency, TF over GST control)	1.6 fold enrichment (6-mer frequency, TF over GST control)	1.44 fold enrichment (6-mer frequency, TF over GST control)	1.61 fold enrichment (6-mer frequency, TF over GST control)	1.52 fold enrichment (6-mer frequency, TF over GST control)	1.54 fold enrichment (6-mer frequency, TF over GST control)
